Screening results (PubChem BioAssay)
TDP1 cell CPT: qHTS for Inhibitors of human tyrosyl-DNA phosphodiesterase 1 (TDP1): qHTS in cells in presence of CPT; chicken DT40 Tdp1-/-;hTDP1 cells + 20 nM CPT, ATP luminescence, 48 h; Potency, µM (doses to about 46.2 µM), most hits filed as inhibitors; 420,000 tested, 12% active; AID 686979, 2013; note: nearly all actives have a fitted effect of over 55% in size
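Chicken DT40 Tdp1-/- cells complemented with human TDP1, 400 cells/well, exposed to compounds plus 20 nM camptothecin for at least 48 h at 37 C; viability read as ATP content by CellTiter-Glo luminescence.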
IL1B secr inh: qHTS for Inhibitors of Inflammasome Signaling: IL-1-beta AlphaLISA Primary Screen; THP-1 LPS/ATP IL-1B secretion, AlphaLISA, 16 h; stronger effect = lower value; 360,000 tested, 4.7% active; activity change, % at 57.5 µM; in the data active = activity change below about -50%; inconclusive = mostly about -30% to -49%
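THP-1 cells pretreated 1 hr with compounds (up to 57.5 uM final), then stimulated with LPS (250 ng/mL final) plus ATP (1.25 mM final); secreted IL-1B measured by AlphaLISA after 16 hr, decreased signal indicating inhibition.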
TDP1 cell noCPT: qHTS for Inhibitors of human tyrosyl-DNA phosphodiesterase 1 (TDP1): qHTS in cells in absence of CPT; DT40 Tdp1-/- hTDP1 cells, no CPT, ATP luminescence, 48 h; Potency, µM (series often up to 46.2 µM), hits mostly inhibitors; 420,000 tested, 15% active; AID 686978, 2013; note: nearly all actives have a fitted effect of over 55% in size
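Growth kinetics read by CellTiter-Glo luminescence after ≥48 hr at 37 °C. Cells: DT40 Tdp1-/- stably carrying human TDP1, 400 per well, compound exposure in the absence of CPT (DMSO vehicle).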
Gal4-VP16 FLuc: VP16 counterscreen qHTS for inhibitors of ROR gamma transcriptional activity. 310,000 tested, 3.5% active. Potency, µM (doses to about 53.6 µM), usual class: inhibitors. Drosophila S2 Gal4-VP16 UAS-luciferase, luminescence, 20 h;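 note: Gal4-VP16 expression switched on by copper sulfate through the metallothionein promoter; nearly all actives have a fitted effect of over 50% in size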
RORg inh: qHTS for inhibitors of ROR gamma transcriptional activity. Nuclear receptor ROR-gamma (Mus musculus), P51450. Drosophila S2 Gal4-RORgamma UAS-luciferase reporter, 20 h. Potency, µM (doses to about 53.6 µM), usual class: inhibitors. 310,000 tested, 5.4% active. AID 2551, 2010; note: nearly all actives have a fitted effect of over 60% in size
Target sequence (P51450 whole entry, looked up, the tested form may be a part): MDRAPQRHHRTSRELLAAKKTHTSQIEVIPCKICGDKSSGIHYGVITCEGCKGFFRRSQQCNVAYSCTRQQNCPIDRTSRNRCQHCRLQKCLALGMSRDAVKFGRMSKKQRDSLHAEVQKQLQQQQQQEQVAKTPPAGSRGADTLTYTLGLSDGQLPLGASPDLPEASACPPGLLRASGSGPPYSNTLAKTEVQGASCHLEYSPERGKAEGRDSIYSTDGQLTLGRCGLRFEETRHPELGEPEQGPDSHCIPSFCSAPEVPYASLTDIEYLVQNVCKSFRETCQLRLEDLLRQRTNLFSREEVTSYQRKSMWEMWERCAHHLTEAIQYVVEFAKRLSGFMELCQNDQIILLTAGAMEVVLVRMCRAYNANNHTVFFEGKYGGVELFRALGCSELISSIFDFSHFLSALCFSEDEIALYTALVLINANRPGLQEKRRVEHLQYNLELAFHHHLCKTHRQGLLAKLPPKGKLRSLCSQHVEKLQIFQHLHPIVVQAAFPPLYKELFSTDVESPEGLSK
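Stable Schneider cell line, Gal4 DNA-binding domain fused to ROR gamma, UAS-luciferase. Cmpd 1 hr RT → CuSO4 700 uM final → 20 hr RT → luciferase reagent 10 min → luminescence.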
LDHA inh: qHTS assay for inhibitors of human lactate dehydrogenase | purified LDHA, NADH/diaphorase-resazurin fluorescence; stronger effect = lower value | activity change, % (values are at about 110 or 230 µM) | 480,000 tested, 0.15% active | AID 1347041, 2019; in the data active = activity change below about -30%; inconclusive = mostly about -25% to -30%
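Enzyme activity of human lactate dehydrogenase 5 (2 nM; 0.06 mM NADH, 0.2 mM pyruvate, 5 min, RT) is measured via a resazurin/diaphorase fluorescence readout of residual NADH.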
Numbers stand for hits; . = inactive; ? = inconclusive; / = no result given; ! = repeats disagree; [ ] = another dose, or the depositor's remark. A selection: hits, their analogues and other compounds. The true share with any hit is near 18%. Unless noted, calls come from the whole dose curve; as a rule, active = well fitted curve in the direction sought with a large enough effect; inconclusive = small, poorly fitted or top-dose-only effect, or another doubt; inactive = no such curve, though single readings can be large; an effect the other way counts as inactive or inconclusive.

SMILES	TDP1 cell CPT	IL1B secr inh	TDP1 cell noCPT	Gal4-VP16 FLuc	RORg inh	LDHA inh
O=C(Nc1c(NCc2ccccc2)c2ccccc2oc1=O)c1ccc(Br)cc1	/	/	/	/	/	.
COc1ccc(NC(=O)Nc2ccc(F)c(-c3nnc(-c4ccccc4)o3)c2)c(OC)c1	/	/	/	/	/	.
O=C(C1CCN(S(=O)(=O)c2cccc3cccnc23)CC1)N1CCCC1	.	.	.	.	.	.
Cc1cccnc1NC(=O)c1ccc(S(=O)(=O)N2CCCC2)cc1	.	?	.	/	/	.
Cc1sc2ncn(CC(=O)NCCCN3CC(C)CC(C)C3)c(=O)c2c1S(=O)(=O)N1CC(C)CC(C)C1 (configuration not stated)	18.4µM	.	?	.	.	.
CCOC(=O)c1c(C)nc(C)c(C(=O)OCC)c1-c1cccc([N+](=O)[O-])c1	.	.	?	/	/	.
COc1cc(C2C(C(=O)Nc3ccccc3)=C(C)Nc3nc(CCCO)nn32)cc(OC)c1OC (configuration not stated)	/	/	/	/	/	.
COc1ccc(-c2cc(OC(=O)c3cccc(C)c3)c3c(C)oc(C)c3c(=O)c2)cc1	?	/	?	/	/	.
COc1ccc(C(=O)Cn2nnc(-c3ccccc3NC(=O)C3CCCCC3)n2)cc1	23.1µM	.	?	.	.	.
CCc1nnc(NC(=O)CSc2nccn2-c2cccc(C)c2)s1	.	.	.	.	?	.
CCC(C)c1ccc(O)c(NC(=S)NC(=O)c2cccs2)c1 (configuration not stated)	13µM	.	23.1µM	/	/	.
COc1ccccc1N1CCN(C(=O)c2ccc3noc(-c4ccccc4)c3c2)CC1	?	.	?	/	/	.
CCOCCCNC(=O)C(c1ccc(Cl)cc1)N(Cc1cccs1)C(=O)c1ccc(NC(C)=O)cc1 (configuration not stated)	14.6µM	/	16.4µM	/	/	.
O=C(Nc1cccc(C(=O)Nc2ccccc2F)c1)c1ccccc1	?	.	23µM	.	?	.
CCN1C(N(C)CCc2c[nH]c3ccccc23)=N[C@@H](c2cccc(C(F)(F)F)c2)C(C(=O)OC)=C1C	9.2µM	?	23µM	/	/	.
CC(Sc1c(Cl)cccc1Cl)C(=O)c1ccc2c(c1)CCC2 (configuration not stated)	/	/	/	/	/	.
COc1ccc(CNC(=O)c2cc3ccccc3[nH]2)cc1	/	/	/	/	/	.
CCC/C=C/c1ccc(CN2C(C(C)C)C(=O)N(Cc3cn(CCOCOC)nn3)CCS2(=O)=O)cc1 (configuration not stated)	?	.	?	/	/	.
Cc1cccc(-n2c(CNC(=O)Cc3ccccc3)n[nH]c2=S)c1	.	.	.	.	.	.
COc1cccc(N2CC(O)=C(c3nc4ccccc4c(=O)[nH]3)C2=N)c1	1.5µM	.	1.2µM	?	.	.
CCN(CC)S(=O)(=O)c1ccc(C(=O)NCCSc2c(-c3ccc(F)cc3)[nH]c3ccccc23)cc1	8.2µM	/	6.5µM	/	/	.
Cn1c(=O)[nH]c(=O)c2c1nc(SCC(=O)c1ccccc1)n2CCCc1ccccc1	/	/	/	/	/	.
CCN(CC)c1ccc(/C=N/Nc2nn[nH]n2)cc1	?	.	12µM	.	.	.
CCCOc1cc(N(CC)CC)ccc1/C=C(/C#N)c1nc2ccc(C)cc2[nH]1	21µM	.	13µM	.	.	.
COc1ccc2c(c1)c1ncn(Cc3ccc(F)cc3)c(=O)c1n2C	.	.	.	.	.	.
SMILES	TDP1 cell CPT	IL1B secr inh	TDP1 cell noCPT	Gal4-VP16 FLuc	RORg inh	LDHA inh
Cc1cccc(-c2ccc3c(c2)C2CC3CCN2C)c1 (configuration not stated)	?	.	?	/	/	.
CCOC(=O)c1cc(-c2cccc([N+](=O)[O-])c2)nc2[nH]c(=O)[nH]c(=O)c12	.	.	23µM	.	.	.
O=C1c2cccc3cccc(c23)C(=O)C1(O)O	1µM	-94	2.3µM	/	/	.
COc1cc(NC(=S)Nc2cccc(Cl)c2Cl)c(OC)cc1Cl	.	.	.	?	?	.
Cc1cccc(NC(=O)C2=C(O)c3ccccc3N(C)S2(=O)=O)c1	?	.	14.6µM	.	?	.
O=C(NCc1cnn(-c2ccccc2)c1)C1CCN(S(=O)(=O)c2ccccc2)CC1	/	/	/	/	/	.
COc1cc(-c2cc3nc(NC4CCCCC4)ccn3n2)cc(OC)c1OC	16µM	.	10µM	/	/	.
CC(C)Cn1nnnc1SCc1coc(-c2cccc(Cl)c2)n1	/	/	/	/	/	.
O=C(OCc1nc2ccccc2o1)c1cccc(O)c1	/	/	/	/	/	.
CC(=NNC(=S)N1CC2CCC(CC2)C1)c1cccc(C)n1	0.0103µM	-110.2	0.0206µM	/	/	.
CCOC(=O)n1c(=O)[nH]c2ccc(Br)cc21	.	.	18µM	.	.	.
Cc1cc(C(=O)COc2ccc(C#N)cc2)c(C)n1-c1ccc2c(c1)OCO2	9.2µM	.	9.2µM	?	.	.
COC(=O)N1C(=O)[C@](c2ccccc2)(C2CCCC2)N1C(=O)OC	?	-95.6	?	?	?	.
CC(C)CNC(=S)NNC(=O)CC(C)O (configuration not stated)	.	.	.	.	.	.
CC(C)N(C(=O)[C@H]1C[C@H](CC(=O)NCCC2=CCCCC2)C(=O)N2CCc3c([nH]c4cc(-c5ccco5)ccc34)[C@]12C)C(C)C	?	-68.7	?	/	/	.
O=C(CSc1ncnc2ccccc12)Nc1ccc(F)c(F)c1F	/	/	/	/	/	.
O=C(NCCCN1CCOCC1)C1COc2ccccc2O1 (configuration not stated)	.	.	.	.	.	.
O=[N+]([O-])c1ccc(-c2ccc(/C=N/Nc3nc(N4CCCCC4)nc(N4CCCCC4)n3)o2)cc1	?	.	21µM	.	.	.
CCN1/C(=C/c2ccc3ccccc3[n+]2CC)C=Cc2ccccc21	1.6µM	-55	1.5µM	2.8µM	8.9µM	?
O=C1C=C(c2ccccc2)CC(c2ccc(Br)cc2)C1 (configuration not stated)	/	/	/	/	/	.
CN1CCC(N(C)C(=O)c2cc(-c3ccccc3Cl)nc3ccccc23)CC1	?	.	?	/	/	.
